PubChem BioAssay (EPA / NIEHS)
Activity calls are given as the source filed them. How the source made its calls: active means hit-call score of the fitted dose curve at least 0.9, where 1 is the maximum; inactive means score below 0.9.

These compounds were tested on CYP3A5 (gene 1577) (assay: LTEA_HepaRG_CYP3A5: Life Technologies and Expression Analysis (LTEA) Assay for CYP3A5 using HepaRG (AID 2283493)). Conditions: mRNA level, 48 h; actives raise or lower the signal.
Outline: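 HepaRG plated 48 h, switched to serum-free induction medium, chemicals added 48 h (max 100 uM, half-log, 0.5% DMSO). RNA isolated; CYP3A5 by TaqMan qRT-PCR. Gain/loss vs DMSO.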

Row | Structure (SMILES) | AC50 | outcome
1 | COc1cc2c(c(OC)c1OC)-c1ccc(OC)c(=O)cc1[C@@H](NC(C)=O)CC2 | 0.0995 µM (active) | –
2 | CCCCCCCCN(C)C | – | inactive
3 | C=CN1CCCC1=O | – | inactive
4 | O=C1CN(N=Cc2ccc([N+](=O)[O-])o2)C(=O)N1 | – | inactive
5 | OCc1ccccc1 | – | inactive
6 | CCCCN1C(=O)[C@@H]([C@H](O)C2CCCCC2)NC(=O)C12CCN(Cc1ccc(Oc3ccc(C(=O)O)cc3)cc1)CC2 | 1.9 µM (active) | –
7 | CCOC(N)=O | – | inactive
8 | CCCCCCCCCCCCCCO | – | inactive
9 | NC(=O)NN=Cc1ccc([N+](=O)[O-])o1 | – | inactive
10 | Cc1ncc([C@@H](CCCCCCc2ccc3c(n2)NCCC3)CC(=O)O)cn1 | – | inactive

What follows are compounds tested on Fatty Acid-Binding Protein 1 (FABP1), FABP1 (gene 2168) (assay: LTEA_HepaRG_FABP1: Life Technologies and Expression Analysis (LTEA) Assay for Fatty Acid-Binding Protein 1 (FABP1) using HepaRG (AID 2283494)). Conditions: mRNA level, 48 h; actives raise or lower the signal.
Outline: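 HepaRG, 48 h post-plating switched to serum-free induction medium, then dosed 48 h (duplicate, 8 pts, ≤100 uM, 0.5% DMSO). RNA → Fluidigm TaqMan qRT-PCR, FABP1 normed to ACTB/GAPDH/POLR2A. Bidirectional curve fit vs DMSO.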

Row | Structure (SMILES) | outcome | AC50
11 | CCCCCCCC1CCC(=O)O1 (configuration not stated) | inactive | –
12 | OC(CCl)CCl | inactive | –
13 | C[C@]12C=CC(=O)C=C1CC[C@H]1[C@@H]3C[C@@H](O)[C@](O)(C(=O)CO)[C@@]3(C)C[C@H](O)[C@@]12F | inactive | –
14 | Cn1cc[nH]c1=S | inactive | –
15 | CC[C@H](C)C(=O)O[C@H]1C[C@H](O)C=C2C=C[C@H](C)[C@H](CC[C@@H](O)C[C@@H](O)CC(=O)O)[C@H]21 | – | 3.68 µM (active)
16 | COc1cc2c(c(OC)c1OC)-c1ccc(OC)c(=O)cc1[C@@H](NC(C)=O)CC2 | – | 0.106 µM (active)
17 | NC(=O)N(O)[C@@H]1COc2cc(OCc3ccccc3)ccc21 | inactive | –
18 | CCCCCCCCN(C)C | inactive | –
19 | O=c1[nH]cnc2c1ncn2[C@H]1CC[C@@H](CO)O1 | inactive | –
20 | C=CN1CCCC1=O | inactive | –
21 | CC1(C)C(=O)N(Cl)C(=O)N1Cl | inactive | –
22 | O=C1CN(N=Cc2ccc([N+](=O)[O-])o2)C(=O)N1 | – | 41.9 µM (active)
23 | CCCCC(CC)C(=O)OCCOCCOCCOC(=O)C(CC)CCCC (configuration not stated) | inactive | –
24 | Cc1nc(-c2ccccn2)ncc1C(=O)Nn1cc(C)c2cc(F)ccc21 | – | 6.97 µM (active)
25 | OCc1ccccc1 | inactive | –
26 | CCCCN1C(=O)[C@@H]([C@H](O)C2CCCCC2)NC(=O)C12CCN(Cc1ccc(Oc3ccc(C(=O)O)cc3)cc1)CC2 | – | 2.84 µM (active)

Row | Structure (SMILES) | outcome | AC50
27 | O=C(NO)C1(NS(=O)(=O)c2ccc(Oc3ccc(F)cc3)cc2)CCOCC1 | – | 50 µM (active)
28 | CCOC(N)=O | inactive | –
29 | Cc1nccn1-c1ccc(Sc2cccc(C3(C(N)=O)CCOCC3)c2)cc1 | – | 11.6 µM (active)
30 | CCc1cccc(CC)c1N | inactive | –
31 | OCCOCCOCCO | inactive | –
32 | CCCCCCCCCCCCCCO | inactive | –
33 | c1ccc2ncccc2c1 | inactive | –
34 | c1ccc(C(O[C@@H]2CCCN(CCc3ccc4c(c3)OCO4)C2)c2ccccc2)cc1 | – | 79.1 µM (active)
35 | COS(C)(=O)=O | inactive | –
36 | OC(Cn1cncn1)(Cn1cncn1)c1ccc(F)cc1F | inactive | –
37 | CCCCCCCCCCCCCCCCOS(=O)(=O)O | inactive | –
38 | CCCOc1ccc(S(=O)(=O)N2CCN(CC)CC2)cc1-c1nc2c(CC)n(Cc3ccccn3)nc2c(=O)[nH]1 | – | 12.1 µM (active)
39 | NC(=O)NN=Cc1ccc([N+](=O)[O-])o1 | – | 25.7 µM (active)
40 | O=S1(=O)CCCO1 | inactive | –
41 | COc1cc(C(C)C)c2c(c1)S(=O)(=O)N(COc1cc(=O)n3cccc(OCCN4CCCCC4)c3n1)C2=O | – | 21.7 µM (active)
42 | Cc1ncc([C@@H](CCCCCCc2ccc3c(n2)NCCC3)CC(=O)O)cn1 | inactive | –
